From PubChem BioAssay
Sampled rows, rich in hits. Any-hit rate of the full collection: about 19%.
IL-1B inflam inh – qHTS for Inhibitors of Inflammasome Signaling: IL-1-beta AlphaLISA Primary Screen; THP-1 LPS/ATP IL-1B secretion, AlphaLISA, 16 h; hits give low values; activity change, % at 57.5 µM; 4.7% of 360,000 active; in the data active = activity change below about -50%; inconclusive = mostly about -30% to -49%; note: % is set by controls: 0 for no effect and ±100 for the full control effect
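Secreted IL-1B measured by AlphaLISA bead assay after 16 h compound exposure of THP-1 cells; compounds (final up to 57.5 uM) added 1 h before LPS (250 ng/mL) and ATP (1.25 mM) stimulation; lower signal means less secretion.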
SW480 rereplic – A quantitative high throughput screen for small molecules that induce DNA re-replication in SW480 colon adenocarcinoma cells. SW480 DNA re-replication, Hoechst DNA content imaging, 48 h. Potency, µM (highest dose often 46.1 µM), without a hit: top-dose re-replication activation, usual class: activators. 1.8% of 340,000 active. AID 624297, 2012; note: potency is the fitted concentration of half-maximal effect; % of control where 0% means no effect; nearly all actives have a fitted effect of over 55% in size
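First, 250 cells per well were seeded. Next, compound or vehicle (23 nL) was pinned in, plates sat 48 hr at 37 C. Finally Hoechst was added for 40 min before fluorescence scanning.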
Chronic BCR inh – qHTS Assay to Find Inhibitors of Chronic Active B-Cell Receptor Signaling. Potency, µM (highest dose often 46.1 µM), for inactives: top-dose activity change, negative = inhibition, hits mostly inhibitors. ABC-DLBCL IkBa-CBG/CBR reporter, luminescence ratio, 4 h. 0.05% of 340,000 active; active = well fitted inhibition curve with a large enough effect in the signal ratio, with a control signal flat, not every such curve was filed as active; inconclusive = small, poorly fitted or top-dose-only effect, or effect the other way, or a change in a side signal; the % refers to the signal ratio;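 note: potency is the fitted concentration of half-maximal effect; plate controls were basal doxycycline-induced cells for no effect and cells given 10 µM MG132 for full effect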
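TMD8 human ABC-DLBCL cells with doxycycline-inducible IκBα–green luciferase fusion and unfused red luciferase, in 0.5% FBS medium; compounds up to 46 uM, 4 h at 37C. Green/red luminescence ratio, filter-overlap corrected, fitted to concentration-response curves.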
TDP1 cell noCPT – qHTS for Inhibitors of human tyrosyl-DNA phosphodiesterase 1 (TDP1): qHTS in cells in absence of CPT; DT40 Tdp1-/- hTDP1 cells, no CPT, ATP luminescence, 48 h; 15% of 420,000 active; Potency, µM (series often up to 46.2 µM), for the others: at the highest dose activity change, negative = growth inhibition, most hits filed as inhibitors; note: potency is the fitted concentration of half-maximal effect; % is set by controls: 0 for no effect and ±100 for the full control effect; nearly all actives have a fitted effect of over 55% in size
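Chicken DT40 Tdp1-/- cells stably complemented with human TDP1 were seeded at 400 cells/well with DMSO in place of 20 nM camptothecin. After compound pinning, cells grew at least 48 hr at 37 °C; viability read by CellTiter-Glo luminescence.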
DT40 TDP1 CPT – qHTS for Inhibitors of human tyrosyl-DNA phosphodiesterase 1 (TDP1): qHTS in cells in presence of CPT. chicken DT40 Tdp1-/-;hTDP1 cells + 20 nM CPT, ATP luminescence, 48 h. Potency, µM (highest dose often 46.2 µM), for inactives: at the top dose activity change, negative = growth inhibition, most hits filed as inhibitors. 12% of 420,000 active; note: potency is the fitted concentration of half-maximal effect; % is set by controls: 0 for no effect and ±100 for the full control effect; nearly all actives have a fitted effect of over 55% in size
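Chicken DT40 Tdp1-/- cells complemented with human TDP1, 400 cells/well, exposed to compounds plus 20 nM camptothecin for at least 48 h at 37 C; viability read as ATP content by CellTiter-Glo luminescence.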
MCF10A rereplic – A quantitative high throughput screen for small molecules that induce DNA re-replication in MCF 10a normal breast cells. 2.9% of 350,000 active. Potency, µM (titrated, usually from 46.1 µM), inactives show top-dose activity, positive = re-replication, hits mostly activators. MCF 10A DNA re-replication, Hoechst nuclear intensity, 48 h; note: potency is the fitted concentration of half-maximal effect; % of control where 0% means no effect; nearly all actives have a fitted effect of over 50% in size
* hit, by the source's call. Unless noted, calls come from the whole dose curve; as a rule, active = well fitted curve in the direction sought with a large enough effect; inconclusive = small, poorly fitted or top-dose-only effect, or another doubt; inactive = no such curve, though single readings can be large; an effect the other way counts as inactive or inconclusive.

For Cc1ccc(OCc2ccc(-c3nc(C#N)c(N4CCC(C)CC4)o3)o2)cc1 the results were TDP1 cell noCPT 21µM* and DT40 TDP1 CPT inconclusive.
Screening O=C(Cc1ccc(NC(=O)C2CCCN(C(=O)C3CC3)C2)cc1)Nc1cccc(C(=O)N2CCCCC2)c1 (configuration not stated) returned IL-1B inflam inh 3, SW480 rereplic -3%, TDP1 cell noCPT -15%, DT40 TDP1 CPT -16% and MCF10A rereplic -5%.
For CN1CCN(C(=S)C(=O)Nc2ccc(Br)cc2)CC1 the results were IL-1B inflam inh 12, SW480 rereplic 5%, Chronic BCR inh inconclusive, TDP1 cell noCPT inconclusive, DT40 TDP1 CPT 13µM* and MCF10A rereplic -8%.
`CC12CCC(=O)N1C(C(=O)Nc1cc(Cl)ccc1N1CCOCC1)CS2` (configuration not stated) gave IL-1B inflam inh -5, SW480 rereplic -1%, Chronic BCR inh 8%, TDP1 cell noCPT inconclusive, DT40 TDP1 CPT inconclusive and MCF10A rereplic 12%.
Screening Clc1ccccc1CNCC1CCC(CNCc2ccccc2Cl)CC1 (configuration not stated) returned TDP1 cell noCPT 3µM* and DT40 TDP1 CPT 3µM*.
CCCCn1c(N)c(N(CC(C)C)C(=O)c2cc(-c3ccc(F)cc3)nc3ccccc23)c(=O)[nH]c1=O was read as IL-1B inflam inh 36, SW480 rereplic 0%, Chronic BCR inh inconclusive, TDP1 cell noCPT -27%, DT40 TDP1 CPT -5% and MCF10A rereplic inactive.
CC1=C(c2ccc(NN=C(C#N)C#N)cc2)NNC(=O)C1 was read as SW480 rereplic inconclusive and MCF10A rereplic 1%.
For CC1C(=O)CCC2[C@]1(C)CCC1[C@]2(C)CC[C@@]2(C)C3CC(C)(C)CC[C@]3(C)CC[C@@]12C (some centres not stated) the results were TDP1 cell noCPT -9% and DT40 TDP1 CPT 7%.
Screening CCC(C)c1ccc(OCC(=O)Nc2ccc3c(c2)C(=O)NC3=O)cc1 (configuration not stated) returned IL-1B inflam inh -6, SW480 rereplic 2%, Chronic BCR inh 7%, TDP1 cell noCPT inconclusive, DT40 TDP1 CPT 2% and MCF10A rereplic 8%.
CC(=O)Nc1ccc(-c2ccc(NC(C)=O)cc2)cc1 was read as IL-1B inflam inh -4, SW480 rereplic 4%, Chronic BCR inh -15%, TDP1 cell noCPT 15%, DT40 TDP1 CPT 3% and MCF10A rereplic -5%.
Screening Cc1sc(C(C2C(=O)CC(C)(C)CC2=O)C2C(=O)CC(C)(C)CC2=O)cc1[N+](=O)[O-] returned IL-1B inflam inh -94*, SW480 rereplic 13%, Chronic BCR inh inconclusive, TDP1 cell noCPT 23µM*, DT40 TDP1 CPT inconclusive and MCF10A rereplic inconclusive.
`Cc1nc2ccc(Br)cn2c1C(=O)N/N=C\c1ccc(C(C)C)cc1` gave IL-1B inflam inh 42, SW480 rereplic -2%, Chronic BCR inh -5%, TDP1 cell noCPT 7.3µM*, DT40 TDP1 CPT 7.3µM* and MCF10A rereplic 6%.
For CC1CN(S(=O)(=O)c2ccc(C(=O)Nc3nnc(-c4ccc5c(c4)CCCC5)o3)cc2)CC(C)O1 (configuration not stated) the results were IL-1B inflam inh 2, SW480 rereplic 10%, Chronic BCR inh 8%, TDP1 cell noCPT 12µM*, DT40 TDP1 CPT 6.5µM* and MCF10A rereplic 2%.
`CSc1cccc(NS(=O)(=O)c2ccc3[nH]cc(C(=O)N4CCCCCC4)c(=O)c3c2)c1` gave TDP1 cell noCPT -11% and DT40 TDP1 CPT -23%.
O=c1[nH]c(C2CCN(S(=O)(=O)Cc3ccccc3)CC2)nc2c1nnn2Cc1cccc(Cl)c1 was read as IL-1B inflam inh -12, SW480 rereplic inconclusive, Chronic BCR inh -4%, TDP1 cell noCPT 18µM*, DT40 TDP1 CPT 16µM* and MCF10A rereplic inconclusive.
COc1ccc(-c2cc(C(F)(F)F)n3nc(C(=O)N(C)Cc4ccccc4)cc3n2)cc1OC was read as IL-1B inflam inh -21, SW480 rereplic 21µM*, Chronic BCR inh 2%, TDP1 cell noCPT inconclusive, DT40 TDP1 CPT 16µM* and MCF10A rereplic inconclusive.
Screening CCN(CC)C(=O)Cn1cc(C(=O)C(=O)N2CCN(c3ccc([N+](=O)[O-])cc3)CC2)c2ccccc21 returned IL-1B inflam inh inconclusive, SW480 rereplic inconclusive, Chronic BCR inh 1%, TDP1 cell noCPT 7.3µM*, DT40 TDP1 CPT 6.5µM* and MCF10A rereplic 22%.
COc1ccc2oc(-c3cccc(NC(=O)c4cc([N+](=O)[O-])ccc4N4CCOCC4)c3)nc2c1 was read as TDP1 cell noCPT inconclusive and DT40 TDP1 CPT 13µM*.
`CN(Cc1cn(Cc2ccc(F)cc2)nn1)C1CN(Cc2cn(Cc3ccc(F)cc3)nn2)S(=O)(=O)C1` (configuration not stated) gave IL-1B inflam inh 3, TDP1 cell noCPT -22% and DT40 TDP1 CPT -26%.
`NC(=O)C1(N2CCCCC2)CCN(C(=O)c2cc(COc3c(F)cccc3F)on2)CC1` gave IL-1B inflam inh 11, TDP1 cell noCPT inconclusive and DT40 TDP1 CPT inconclusive.
COC(=O)c1cc(OC)c(OC)cc1NC(=O)c1ccc(C)cc1 was read as IL-1B inflam inh -16, SW480 rereplic 5%, Chronic BCR inh 16%, TDP1 cell noCPT inconclusive, DT40 TDP1 CPT inconclusive and MCF10A rereplic 8%.
For COCCNC(=O)C1(C)CCCN(C(=O)c2ccc3c(c2)CCO3)C1 (configuration not stated) the results were IL-1B inflam inh -12, TDP1 cell noCPT -14% and DT40 TDP1 CPT -3%.
For COc1ccc(/C=N/NC(=O)CCSc2nc3ccccc3s2)cc1 the results were IL-1B inflam inh inconclusive, SW480 rereplic 10µM*, Chronic BCR inh inconclusive, TDP1 cell noCPT 2.6µM*, DT40 TDP1 CPT 5.8µM* and MCF10A rereplic inconclusive.
`COc1ccc(C(=O)C2CCCN(Cc3cccc4c3OCO4)C2)cc1OC` (configuration not stated) gave IL-1B inflam inh -7, SW480 rereplic 8%, Chronic BCR inh -7%, TDP1 cell noCPT 9.2µM*, DT40 TDP1 CPT inconclusive and MCF10A rereplic 26%.
